TEAD-YAP inh – TEAD-YAP interaction inhibition, primary screen, TEAD-YAP interaction inhibitor project, luminescence, HEK-TIYL cells; 1.4% of 640,000 active; TEAD-Gal4/YAP UAS-luciferase luminescence; AID 1259422, 2018; inhibition, % at 9.12 µM; in the data active = inhibition above about 32%;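 note: 0% = median of test compound wells and 100% = reference inhibitor wells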
MITF primary – MITF inhibitors, primary screen, biochemical, AlphaScreen, human; AlphaScreen MITF homodimerization, bead proximity signal; inhibition, % at 2.6 µM; 0.91% of 650,000 active; AID 1259374, 2018; in the data active = inhibition above about 50%;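 note: 0% = vehicle wells with protein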
GPR151 ag – activators of human GPR151, primary screen, cell-based, PathHunter beta-arrestin, luminescence; activation, % at 11.2 µM; 1% of 650,000 active; AID 1508602, 2020; PathHunter beta-arrestin GPR151 cells; G-protein coupled receptor 151 (Homo sapiens), Q8TDV0; in the data active = activation above about 4.9%;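 note: 0% = median of compound wells and 100% = cells with positive control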
Target sequence (Q8TDV0 whole entry, looked up): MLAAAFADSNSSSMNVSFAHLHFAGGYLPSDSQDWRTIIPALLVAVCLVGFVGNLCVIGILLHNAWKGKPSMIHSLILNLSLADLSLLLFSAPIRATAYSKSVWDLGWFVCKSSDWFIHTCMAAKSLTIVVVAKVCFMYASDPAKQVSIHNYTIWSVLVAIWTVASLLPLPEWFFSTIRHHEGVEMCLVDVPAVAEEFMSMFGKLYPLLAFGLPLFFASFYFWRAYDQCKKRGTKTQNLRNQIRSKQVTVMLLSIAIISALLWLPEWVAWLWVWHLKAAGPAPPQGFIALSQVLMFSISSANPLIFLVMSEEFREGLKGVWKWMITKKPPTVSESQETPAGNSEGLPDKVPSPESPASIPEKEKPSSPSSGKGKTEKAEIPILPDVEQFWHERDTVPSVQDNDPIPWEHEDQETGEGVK
FBW7 act – FBW7 E3 ligase activators, primary screen, biochemical, AlphaScreen, human; F-box/WD repeat-containing protein 7 (Homo sapiens), Q969H0; AlphaScreen FBW7–phospho-cyclin E peptide binding, activator screen; normalized activity (activation), % at 26.1 µM; 0.13% of 650,000 active; in the data active = normalized activity above about 1.9%;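 note: purified mutant Fbw7 with reduced substrate affinity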
* = called active by the depositor; nt = not tested or not shown. Only some compounds are listed: those with a hit (about 3.5% of all), similar ones and a draw of the others.

SMILES	TEAD-YAP inh	MITF primary	GPR151 ag	FBW7 act
Cc1ncc(CN2CCCC(C(=O)Nc3cccc(-n4cnnn4)c3)C2)cn1 (centres undefined)	9	3	-1	0
CCOC(=O)C1=C(c2ccc(OC)cc2)c2onc(N)c2C1c1ccccc1 (centres undefined)	-7	10	0	0
Cc1ccc2c(c1)sc(=NC(=O)c1cccs1)n2C	74*	9	-9	0
COc1ccc(C)cc1S(=O)(=O)N1CCN(C23CC4CC(CC(C4)C2)C3)CC1	6	11	-1	1
CC(C)n1cnc2c(NCc3nc4ccccc4[nH]3)nc(Nc3cccnc3)nc21	86*	9	-2	0
COc1cc(C2CC(=O)Nc3c2ccc2ccccc32)c(Cl)cc1OCC(N)=O (centres undefined)	17	5	2	0
O=C(Nc1cccc(I)c1)c1cc([N+](=O)[O-])ccc1Cl	45*	8	0	1
NC(=O)c1ccsc1NC(=O)/C=C/c1ccccc1	81*	-2	-11	0
COc1ccc(C(C#N)N2CCCCCC2)cc1OC (centres undefined)	-1	14	-1	2.0*
O=C(Nc1nc(-c2ccc(F)cc2)cs1)c1sc2ccccc2c1Cl	-8	3	0	0
CC(NC(=O)C(=O)NCCCO)c1ccccc1 (centres undefined)	-10	14	0	0
O=C(NCc1ccccc1)c1c(Cl)nc(Cl)c(Cl)c1Cl	47*	-2	0	0
CC(C)CC(C(=O)N1CCCCCC1)N1Cc2ccccc2C1=O (centres undefined)	4	0	0	0
COc1ccc(CNc2c(-c3ccc(O)cc3O)nc3cnccn23)cc1	65*	-4	0	0
COC(=O)CNc1nc(-c2ccc(Br)cc2)nc2ccccc12	3	-3	-1	0
COc1cc(CN2CCCCC2)c([N+](=O)[O-])cc1OC	6	-7	0	0
O=C(N/N=C\c1ccc(O)cc1O)c1cncc(Br)c1	31	79*	1	0
O=C1c2cccc3cccc(c23)C(=O)N1CCS(=O)(=O)OCC(F)(F)F	2	12	0	0
CCCN(C(=O)c1coc(=O)c2ccccc12)c1cccc(Cl)c1	68*	2	0	0
Cc1ccc2occ(/C=C/C(=O)c3ccc(O)cc3)c(=O)c2c1	-11	-10	3	0
Cc1cc(NCCc2ccc(O)cc2)nc(-c2ccc(C(=O)NC3CC3)cc2)n1	-3	-5	1	0
Cc1c(C(=O)N2CCN(Cc3ccccc3)CC2)sc2ncn(CC(=O)N3CCC(C)CC3)c(=O)c12	31	5	0	0
COc1cccc2c(C)cc(N3CCN(C)CC3)nc12	-6	16	0	1.9*
O=C(O)CCC(=O)n1ncc2ccc(Cl)cc21	-5	13	1	0
Cn1cc(-c2ccc3cnc(Nc4ccc(-n5cnc(N6CCOCC6)n5)cc4)nc3c2)cn1	96*	10	2	0
SMILES	TEAD-YAP inh	MITF primary	GPR151 ag	FBW7 act
Cn1c(=O)c2c(ncn2CC(=O)Nc2ccccc2)n(C)c1=O	-17	-3	3	0
Cc1ccccc1NC(=O)C(=O)N/N=C/c1ccccc1O	2	52*	1	0
Nc1ccc(-c2nc3cc(N)ccc3o2)c(O)c1	-15	-4	-3	0
CC(C)COc1ccc(C(=O)Nc2sc3c(c2C(=O)O)CC(C)(C)OC3)cc1	20	5	1	0
CCOC(=O)c1csc2c1CCC/C2=N\O	48*	-3	-2	0
Fc1ccc(CNc2ncnc3ccccc23)cc1	55*	-4	1	0
N#Cc1cc(-c2ccnc(Nc3ccc(-n4cnc(-c5ccccn5)n4)cc3)n2)cc(N2CCCC(O)C2)c1 (centres undefined)	50*	9	1	0
CC1=C(C(=O)OCc2ccc3c(c2)OCO3)C(c2ccccc2)NC(=O)N1 (centres undefined)	51*	15	1	0
Cc1cccc(C(=O)N/N=C/c2ccccc2F)c1	-9	-9	0	0
CCOc1cccc(NC(=O)/C(C#N)=C/c2ccccc2)c1	-13	0	1	0
Cc1ccnc(NC(c2ccsc2)c2ccc3cccnc3c2O)c1 (centres undefined)	89*	62*	0	0
COc1cc(NC(=O)c2ccc3nc(Nc4ccccn4)sc3c2)cc(OC)c1OC	32*	-3	-3	0
COc1cc(C(=O)c2ccccc2)c(OC)cc1C(=O)Nc1ccc(C)cc1	5	-1	1	0
COc1ccc(N2CCN(C(=O)CCl)CC2)cc1	49*	8	-1	1
C/C(=N\NC(N)=O)c1ccc(O)c(O)c1O	5	86*	3	0
CCC(C)C(=O)Nc1nc2c(s1)C(=O)CC(C(=O)N(C)C(C)C)C2 (centres undefined)	-29	8	-1	0
O=C(c1ccccc1Cl)n1c(=O)oc2cc([N+](=O)[O-])ccc21	-48	24	-4	1
Oc1ccc(C2=Nn3c(nnc3-c3ccccc3O)SC2)cc1O	41*	22	3	0
CC(=O)Nc1ccc(Nc2nc3ccc(C)cc3n3cnnc23)cc1	-8	3	-1	0
COc1ccc(CNC(=O)c2cnc3c(c(C)nn3-c3ccccc3)c2Cl)cc1	7	11	-1	1
O=C(/C=C/c1ccc(O)c(O)c1)O[C@H](Cc1ccc(O)c(O)c1)C(=O)O	nt	90*	0	nt
Cc1ccc(-n2cc(-c3ccccc3)c3c(NCc4ccccc4)ncnc32)cc1	12	-2	0	0
COc1cc(C(=O)Nc2nc(-c3ccc(C)cc3C)cs2)cc(OC)c1OC	32*	4	1	0
Cn1c2c(c(=O)n(C)c1=O)C(NC(=O)c1ccccc1Cl)(C(F)(F)F)C(=O)N2 (centres undefined)	-1	-3	-1	0
CC(=O)Nc1ccc(Nc2nc(-c3cccc(N)c3)nc3c2ncn3C(C)C)cc1	38*	11	-1	0
N#C/C(=C/c1cccc2ccccc12)c1nn(CCO)c(N)c1C#N	7	11	-1	0
C=CCN1C(=O)C2(NC(=O)c3ccccc3N2)c2ccccc21 (centres undefined)	66*	13	0	1
